Experimental data published in PubChem BioAssay AID1159580 (chemical genetic matrix, 2015).
Where “and” joins values, the source holds several entries; their conditions need not be identical. Identical values can stand only once. The campaign covered roughly 5,500 compounds. About 2,000 (36%) were called active. Roughly 18% stayed inconclusive and do not appear here. Rule as the data show it: active = normalized growth mostly below about 0.91 (no sharp cut-off); inconclusive = no clear call, values can overlap the other calls; inactive = mostly above about 0.92. The list shows a part of the results.

Experiment: chemical genetic growth profiling, strain panel (AID 1159580);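 also: tested at 20 µM; growth read once vehicle control cultures reached saturation at 30 °C; 1 = growth at the plate median or of vehicle wells; lower values mean less growth of the strain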
Conditions: S. cerevisiae deletion strains, growth OD

Measured: normalized growth

C[N+]12CCC(CC1)C(OC(=O)C(O)(c1ccccc1)c1ccccc1)C2 (configuration not stated)
inactive: locus YAL013W, strain DEP1, stronger effect = lower value 0.995 | locus YAL021C, strain ccr4, stronger effect = lower value 0.983 | locus YAL026C, strain drs2, stronger effect = lower value 1.01 | locus YAL030W, strain snc1, stronger effect = lower value 0.985 | locus YBL061C, strain skt5, stronger effect = lower value 0.968 | locus YBR009C, strain hhf1, stronger effect = lower value 0.989 | locus YBR021W, strain FUR4, stronger effect = lower value 0.99 | locus YBR023C, strain chs3, stronger effect = lower value 0.987 | locus YBR171W, strain sec66, stronger effect = lower value 0.957 | locus YBR229C, strain ROT2, stronger effect = lower value 0.989 | locus YBR231C, strain swc5, stronger effect = lower value 0.995 | locus YBR279W, strain paf1, stronger effect = lower value 0.985 | locus YCL011C, strain gbp2, stronger effect = lower value 0.951 | locus YCL016C, strain dcc1, stronger effect = lower value 0.956 | locus YCL029C, strain bik1, stronger effect = lower value 0.956 | locus YCL061C, strain MRC1, stronger effect = lower value 0.992 | locus YCL069W, strain vba3, stronger effect = lower value 0.998 | locus YCR088W, strain abp1, stronger effect = lower value 0.984 | locus YDL005C, strain med2, stronger effect = lower value 0.974 | locus YDL035C, strain GPR1, stronger effect = lower value 1.03 | locus YDL040C, strain nat1, stronger effect = lower value 0.993 | locus YDL074C, strain BRE1, stronger effect = lower value 0.975 | locus YDL101C, strain DUN1, stronger effect = lower value 0.975 | locus YDL134C, strain PPH21, stronger effect = lower value 0.981 | locus YDL185W, strain tfp1, stronger effect = lower value 0.974 | locus YDL192W, strain arf1, stronger effect = lower value 0.992 | locus YDR001C, strain nth1, stronger effect = lower value 0.978 | locus YDR069C, strain doa4, stronger effect = lower value 0.982 | locus YDR101C, strain arx1, stronger effect = lower value 0.971 | locus YDR137W, strain rgp1, stronger effect = lower value 0.975 | locus YDR150W, strain NUM1, stronger effect = lower value 0.996 | locus YDR159W, strain sac3, stronger effect = lower value 1.01 | locus YDR162C, strain NBP2, stronger effect = lower value 1 | locus YDR195W, strain ref2 0.983 | locus YDR297W, strain sur2, stronger effect = lower value 0.976 | locus YDR318W, strain mcm21, stronger effect = lower value 0.975 | locus YDR334W, strain swr1, stronger effect = lower value 0.938 | locus YDR335W, strain msn5, stronger effect = lower value 0.971 | locus YDR388W, stronger effect = lower value 0.984 | locus YDR392W, strain spt3, stronger effect = lower value 0.922 | locus YDR502C, strain sam2, stronger effect = lower value 0.987 | locus YEL003W, strain gim4, stronger effect = lower value 0.987 | locus YEL037C, strain rad23, stronger effect = lower value 0.988 | locus YEL061C, strain CIN8 (second series), stronger effect = lower value 0.987 | locus YEL061C, strain CIN8, stronger effect = lower value 0.993 | locus YER015W, strain faa2, stronger effect = lower value 0.987 | locus YER016W, strain bim1, stronger effect = lower value 0.989 | locus YER110C, stronger effect = lower value 0.975 | locus YER111C, strain swi4, stronger effect = lower value 0.987 | locus YER155C, strain BEM2 (second series), stronger effect = lower value 1.01 | locus YER155C, strain BEM2, stronger effect = lower value 0.983 | locus YER167W, strain BCK2, stronger effect = lower value 0.992 | locus YFR010W, strain ubp6, stronger effect = lower value 0.981 | locus YGL078C, strain dbp3, stronger effect = lower value 0.992 | locus YGL086W, strain mad1, stronger effect = lower value 1 | locus YGL167C, strain pmr1, stronger effect = lower value 0.976 | locus YGL173C, strain kem1, stronger effect = lower value 0.974 | locus YGL227W, strain vid30, stronger effect = lower value 0.979 | locus YGL240W, strain doc1, stronger effect = lower value 0.981 | locus YGL248W, strain PDE1, stronger effect = lower value 0.99 | locus YGL253W, strain hxk2, stronger effect = lower value 0.966 | locus YGR078C, strain PAC10, stronger effect = lower value 0.983 | locus YGR135W, strain pre9, stronger effect = lower value 0.971 | locus YGR229C, strain SMI1, stronger effect = lower value 1 | locus YGR252W, strain gcn5, stronger effect = lower value 1.09 | locus YHR013C, strain ard1, stronger effect = lower value 0.962 | locus YHR027C, strain rpn1, stronger effect = lower value 0.974 | locus YHR030C, strain SLT2, stronger effect = lower value 0.988 and 0.977 | locus YHR079C, strain IRE1 (second series), stronger effect = lower value 0.97 | locus YHR079C, strain IRE1, stronger effect = lower value 1 | locus YHR094C, strain hxt1, stronger effect = lower value 0.982 | locus YHR129C, strain ARP1, stronger effect = lower value 0.99 | locus YHR142W, strain chs7, stronger effect = lower value 0.944 | locus YHR200W, strain rpn10, stronger effect = lower value 0.979 | locus YIL066C, strain RNR3, stronger effect = lower value 0.983 | locus YIL073C, strain SPO22, stronger effect = lower value 0.972 | locus YIL125W, strain kgd1, stronger effect = lower value 0.994 | locus YIR030C, strain dcg1, stronger effect = lower value 0.971 | locus YJL092W, strain hpr5, stronger effect = lower value 0.985 | locus YJL095W, strain BCK1 (second series), stronger effect = lower value 0.981 | locus YJL095W, strain BCK1, stronger effect = lower value 0.967 and 0.963 | locus YJL115W, strain asf1, stronger effect = lower value 0.968 | locus YJL129C, strain trk1, stronger effect = lower value 0.974 | locus YJL134W, strain LCB3, stronger effect = lower value 0.994 | locus YJL154C, strain vps35, stronger effect = lower value 0.98 | locus YJL164C, strain tpk1, stronger effect = lower value 0.979 | locus YJL166W, strain qcr8, stronger effect = lower value 0.95 | locus YJL168C, strain set2, stronger effect = lower value 0.984 | locus YJL187C, strain SWE1 (second series), stronger effect = lower value 0.974 | locus YJL187C, strain SWE1, stronger effect = lower value 0.988 | locus YJR043C, strain POL32, stronger effect = lower value 0.99 | locus YJR066W, strain TOR1, stronger effect = lower value 0.987
